# 14-3-3 PPI – modulators of 14-3-3 gamma protein binding, primary screen, biochemical, fluorescence polarization | 160,000 compounds, 0.19% hits | FP, 14-3-3gamma / TMR-pS259-Raf peptide binding | inhibition, % at 40 µM; in the data active = inhibition above about 30%;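 note: 0% = protein plus tracer without compound and 100% = blank with tracer alone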
# Target sequence (P61981 whole entry, looked up): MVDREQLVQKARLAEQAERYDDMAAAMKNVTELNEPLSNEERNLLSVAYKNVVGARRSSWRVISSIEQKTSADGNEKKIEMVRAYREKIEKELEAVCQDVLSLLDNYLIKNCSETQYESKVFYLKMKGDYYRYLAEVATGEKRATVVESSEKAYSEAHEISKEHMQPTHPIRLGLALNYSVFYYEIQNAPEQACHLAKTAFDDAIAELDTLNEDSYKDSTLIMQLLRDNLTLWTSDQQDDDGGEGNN
# * hit, by the source's call; + = active, no number; ! = a repeat was not active. The sample as a whole holds a higher share of hits than the screen did.
SMILES,14-3-3 PPI
CCOC(=O)c1c(-c2ccc(OC)cc2)oc2ccc(OCc3cccc([N+](=O)[O-])c3)cc12,5
COc1ccc(Nc2c3c4c(c(Br)ccc4n(C)c2=O)C(=O)c2ccccc2-3)cc1,-39
COc1ccc(C2=NN(C(C)=O)C(c3cc4cc5c(cc4nc3Cl)OCCO5)C2)cc1 (stereo not drawn),-17
COc1nccnc1NS(=O)(=O)c1ccc(NC(=O)c2ccc(C)cc2)cc1,-15
COc1ccc2oc(=O)c(C(=O)C[n+]3ccc(N(C)C)cc3)cc2c1,41*
Cc1sc2nc(SCC(=O)N3CCN(CCO)CC3)n(-c3ccccc3)c(=O)c2c1C,-4
CCCCCSc1nnc2c(n1)OC(c1cccc(C)n1)Nc1ccccc1-2 (stereo not drawn),36*
O=C(CCNC(=O)c1ccc(Br)o1)NCc1ccccc1Cl,1
O=C(c1ccc(F)cc1)c1cccnc1,66*
COc1ccc(S(=O)(=O)CC(SC#N)c2ccccc2)cc1 (stereo not drawn),-7
CCOc1ccc(C2Nc3ccccc3-c3nnc(SCC)nc3O2)cc1 (stereo not drawn),0
Oc1ccc(Cl)cc1C=Nc1ccc(-c2nc3cc(Cl)ccc3o2)cc1,84*
O=C(O)CCCNc1cc(N2CCCCCC2)c2noc3c2c1C(=O)c1ccccc1-3,67*
O=[N+]([O-])c1cc2c(cc1C=Nc1ccc(O)c(-c3nc4ccccc4o3)c1)OCO2,-11
O=C(NCCc1ccc(Cl)cc1)C1CCN(S(=O)(=O)N2CCCC2)CC1,0
CCOC(=O)c1ccc(NC(=O)CN2CCCCC2)cc1,31*
CCCCn1c(CCNC(=O)c2ccc(F)cc2)nc2ccccc21,-7
CSc1nc2ccc(Nc3nc(N4CCOCC4)nc(N4CCOCC4)n3)cc2s1,-3
O=C1c2ccccc2C(O)(Cc2ccccc2)N1Cc1ccccc1 (stereo not drawn),7
COc1ccc(-c2nc(-c3cccc(C)c3)no2)cc1[N+](=O)[O-],3
CC(=O)N1CCc2cc(S(=O)(=O)NCCCN3CCN(C)CC3)ccc21,-7
CC(=O)N1CC=C2C(C#N)=C(N)C(C#N)(C#N)[C@H](c3ccoc3)[C@H]2C1,-8
CN(C)Cc1nc2ccccc2c(=O)n1Cc1nc(C(C)(C)C)cs1,1
C=CCNc1ccc2c3c(cccc13)C(=O)N(C)C2=O,4
Cc1ccc(CNC(=O)c2ccc(N(C)S(=O)(=O)c3ccccc3)cc2)cc1,53*
SMILES,14-3-3 PPI
Cc1cccc(NCc2ccc3c(c2)OCO3)c1,0
CCCCSc1nnc2c(n1)OC(c1cccc(OCC)c1OC)Nc1ccccc1-2 (stereo not drawn),70*
Cc1csc(NC(=O)CSc2nc(-c3cccs3)cc(-c3cccs3)c2C#N)n1,-26
Cc1ccc(-c2nn(CC(=O)NCc3ccccn3)c(=O)c3ccccc23)cc1S(=O)(=O)N1CCCCC1,-3
Cc1ccccc1NC1CC(C)N(C(=O)CN2C(=O)c3ccccc3C2=O)c2c(C)cccc21 (stereo not drawn),6
CC1(C)Oc2ccc(C(=O)N3CCOCC3)cc2N(CC(=O)N2CCOCC2)C1=O,0
COC(=O)c1ccc2c(c1)NC(=O)CS2,-2
Cc1c(Cl)c(C)c([N+](=O)[O-])c(O)c1C=Nc1cccc(C(=O)O)c1,19
CC1=C(C(=O)OCCc2ccccc2)C(c2cc3c(cc2Br)OCO3)C2=C(CCCC2=O)N1 (stereo not drawn),-15
Cc1c(Cl)c(C)c([N+](=O)[O-])c(O)c1C=Nc1ccc(Br)cc1,-2
Cc1ccc(C(=O)Nc2ccc3oc(-c4ccccc4)nc3c2)cc1[N+](=O)[O-],-8
Cc1sc(NC(=O)c2ccccc2)c(C(N)=O)c1C,-19
c1ccc(SCCN2CCOCC2)cc1,-2
COc1cc(Cl)c(S(=O)(=O)N2CCOCC2)cc1Cl,-8
C/C=C/c1ccc(Oc2nnnn2-c2ccc(C(N)=O)cc2)c(OC)c1,1
CCCCSc1nnc2c(n1)OC(c1ccccc1OC)Nc1ccccc1-2 (stereo not drawn),-1
Cc1cccc(-c2noc(COc3ccc(C(C)C)cc3Br)n2)c1,-3
CCCCOC(=O)N1CCOCCOCCN(C(=O)OCCCC)CCOCCOCC1,0
CCOC(=O)C1Nc2ccc(C(=O)O)cc2C2C=CCC12 (stereo not drawn),-82
CSc1nnc2c(n1)OC(c1ccccc1F)Nc1ccc(Br)cc1-2 (stereo not drawn),-117
O=c1cc(CNC2CCCCC2)c2ccccc2[nH]1,-10
O=C(Nc1nc(-c2ccc(F)cc2)cs1)c1ccc(Cc2ccccc2)cc1,-1
COCc1nnc(NC(=O)c2ccc(S(=O)(=O)N(C)C)cc2)o1,-6
Cc1cccc(N(CC(=O)Nc2c(C)cccc2C)S(=O)(=O)c2ccccc2)c1C,2
COc1ccc(N=Cc2cc(Cc3ccccc3Cl)cc([N+](=O)[O-])c2O)cc1OC,79*
CCCCCCSc1nnc2c(n1)OC(c1ccsc1)Nc1ccccc1-2 (stereo not drawn),-36
CCOC(=O)C1=C(C(C)=O)C(c2cccnc2)C(C#N)=C(N)O1 (stereo not drawn),32*

# Compound activity (PubChem)
